Assay results taken from PubChem BioAssay (NCI).
Compounds without any hit were thinned out: in the full panel of roughly 83,000, 20% have a hit.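 Growth was measured after 48 h exposure to one concentration of compound in 96-well plates. Values under 10 count as active.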 A number with no mark means an inactive call. Active and inactive are the calls of the source.

The compounds below were run on SK-MEL-2 melanoma (assay: NCI-60 one-dose screen, 48 h (100 = growth as untreated, 0 = no growth, -100 = all killed)). Conditions: 10 µM unless noted.
Compound `O=C(Nc1ccc(O)cc1)C(Cl)(Cl)Cl` has a growth of 99.4%. With `CCCOC(=O)N[C@H]1CCc2c(Br)c(OC)c(OC)c(OC)c2-c2ccc(SC)c(=O)cc21` the growth was 34.2%. `CCOC(=O)[C@@H](C)C[C@H](Cc1ccccc1)NC(=O)c1csc([C@@H](C[C@H](C(C)C)N(C)C(=O)[C@@H](NC(=O)[C@H]2CCCCN2C)C(C)(C)CC)OC(C)=O)n1` was tested, and the growth was 2.19% (active). `CN1CC(CNC(=O)OCc2ccccc2)CC2c3cccc4c3c(cn4C)CC21` (configuration not stated) showed a growth of 47.2%. `COc1ccc(NC([Se])=NC23CC4CC(CC(C4)C2)C3)cc1` was tested, and the growth was -8.11% (active). `ClCCN(CCCl)c1ccc(/C=N\N=C\c2ccc(N(CCCl)CCCl)cc2)cc1` showed a growth of 36.7%. Work on `C[C@@]12CC=C3c4nc(Nc5cccc(O)c5)sc4CC[C@]3(C)[C@H]1CC[C@]1(C)C(=O)CC[C@@H]21` yielded a growth of 29.1%. In the case of `O=[N+]([O-])/C=C\c1ccc(Cl)c(Cl)c1`, the growth was 84%. `CC(C)OC(=O)[C@H](C)NP(=O)(Oc1ccccc1)C1CCCN(O)C1=O` (some centres not stated) gave a growth of 94.1%. With `COC(=O)CCC1=C(C)c2cc3[n-]c(cc4nc(cc5[n-]c(cc1n2)c(CCC(=O)OC)c5C)C=C4C)cc3C.[Cd+2]` the growth was 32.4%. Work on `C=CCn1cc(C=C2C(=O)N(C)C(=O)N(C)C2=O)c2ccccc21` yielded a growth of 102%. `COC(=O)[C@@H](C)C[C@H](Cc1ccccc1)NC(=O)c1nc([C@@H](C[C@H](C(C)C)N(C)C(=O)[C@@H](NC(=O)[C@H]2C[C@H](O)CCN2C)C(C)C)OC(C)=O)sc1C(C)C` gave a growth of 12.4%. For `N#CC1C(C#N)C2CCC1C1C2N1c1ccccc1` (configuration not stated), the growth was 106%. For `CC(C)(NC(=O)O[C@@H]1CN2CCC1CC2)c1csc(-c2ccc(F)cc2)n1`, the growth was 108%. Work on `CCC(C)(C)[C@H](NC(=O)[C@H]1CCCCN1C)C(=O)N(C)[C@H](C[C@@H](OC(C)=O)c1nc(C(=O)N[C@@H](Cc2ccccc2)C[C@H](C)C(=O)O)cs1)C(C)C` yielded a growth of 21.9%. `C[C@]12CCc3sc(-c4ccccc4O)nc3C1=CC[C@@H]1[C@@H]2CC[C@]2(C)C(=O)CC[C@@H]12` was tested, and the growth was 105%. For `CCOC(=O)N1CC1`, the growth was 105%. For `N#CC1(C#N)C(c2ccc(N(CCCl)CCCl)cc2)OC23CCCCC2C1(C#N)C(=N)O3` (configuration not stated), the growth was 122%. Compound `C=CCCCN=C=S` has a growth of 56%. For `Cc1cccc(N2CCN(C(C)C#N)CC2)c1` (configuration not stated), the growth was 104%. For `O=C(Nc1ccc([N+](=O)[O-])cc1)C(Cl)(Cl)Cl`, the growth was 102%. `COP(=S)(N1CC1)N1CC1` was tested, and the growth was 103%. Compound `O=C(N/N=C\c1ccc(N(CCCl)CCCl)cc1)c1cccc([N+](=O)[O-])c1` has a growth of 101%. With `CC(=O)OC[C@]1(C)C=C2C(=O)[C@](C)(O)C3(CC3)C(C)=C2[C@H]1O` the growth was -55.1% (active). With `CS(=O)(=O)CCN1CC2CCCC(C2)C1` the growth was 105%. Compound `CCOC(=O)[C@@H](C)C[C@H](Cc1ccccc1)NC(=O)c1csc([C@@H](C[C@H](C(C)C)N(C)C(=O)[C@@H](NC(=O)[C@H]2C[C@H](O)CCN2C)C(C)C)OC(C)=O)n1` has a growth of 16.8%. With `CNCc1cccnc1` the growth was 112%. Compound `Cn1cc(C=O)c2nccnc21` has a growth of 123%. In the case of `Cc1cc(N(CCCl)CCCl)ccc1C=Nc1ccccc1-c1ccccc1`, the growth was 115%. With `CNC(=O)Oc1ccc2c(c1)OCO2` the growth was 98.2%. `COc1ccc(N(CC(=O)NCCC[Te]c2ccccc2)C(=O)CCSC2=C(C)C(=O)c3ccccc3C2=O)cc1` was tested, and the growth was -49.6% (active). For `Cn1cccc1C1CC(=O)N(CCC[Se]C#N)C1=O` (configuration not stated), the growth was -35.2% (active). In the case of `CC1(C)[C@H](O)[C@H](F)C[C@@]2(C)Oc3ccc(C(=O)Nc4ccc5c(c4)NC(=O)C54CCN(CCCCC#N)CC4)cc3C[C@H]12`, the growth was 28.8%. In the case of `CCOC(=O)[C@@H](C)C[C@H](Cc1ccccc1)NC(=O)c1nc([C@@H](C[C@H](C(C)C)N(C)C(=O)[C@@H](NC(=O)[C@H]2CCCCN2C)C(C)C)OC(C)=O)sc1CCOCc1ccccc1`, the growth was -50.6% (active). Work on `C[C@]12CCc3sc(-c4cccc(F)c4)nc3C1=CC[C@@H]1[C@@H]2CC[C@]2(C)C(=O)CC[C@@H]12` yielded a growth of 32.1%. For `COC(=O)[C@H](C[C@H](Cc1ccccc1)NC(=O)c1csc([C@@H](C[C@H](C(C)C)N(C)C(=O)[C@@H](NC(=O)[C@H]2CCCCN2C)C(C)C)OC(C)=O)n1)NC(=O)OCc1ccccc1`, the growth was 5.82% [8.5 µM] (active). With `C[C@]12CC[C@H]3[C@@H](C[C@@H]4SC(Nc5ccccc5)=N[C@@]45CC(O)CC[C@]35C)[C@@H]1CCC2O` (some centres not stated) the growth was 51.7%.
